A number with no mark means an inactive call. Entries that show only a call come without a potency. Active and inactive are the calls of the source. The call rests on the fitted dose curve; in most records, active means well fitted activation curve with a large enough effect in the repeat runs; inconclusive means weak or mixed curves; inactive means flat fitted curve, though single readings scatter.
Molecular target: KiSS-1 receptor (Homo sapiens) (UniProt Q969F8)
Experiment: Human kisspeptin (KISS1R) small molecule agonists, calcium flux assay in KISS1R-HEK293 cells (AID 1920064)
Conditions: KISS1R-HEK293, calcium flux fluorescence, agonist; series mostly up to 76.8 µM; activation: at the top concentration
Text: National Center for Advancing Translational Sciences [NCATS]
Division of Preclinical Innovation [DPI]
U.S. Environmental Protection Agency [EPA]
National Institutes of Environmental Health Sciences [NIEHS]
National Toxicology Program [NTP]
U.S. Food and Drug Administration [FDA]
Kisspeptin and its receptor KISS1R play key roles in mammalian reproduction due to their involvement in the onset of puberty and control of the hypothalamic-pituitary-gonadal axis such as regulates GnRH release from the hypothalamus. The kisspeptin/KISS1R system also plays a direct role in peripheral organs (including the ovary, testis, uterus, and placenta) and is implicated in reproductive diseases such as miscarriage and polycystic ovary syndrome (PCOS). Abnormal KISS1R activity is associated with abnormal puberty, infertility, endometriosis, and hormone-dependent tumors. The KISS1 receptor (KISS1R, also called GPR54), a G-protein-coupled receptor (GPCR), acts (through phospholipase C) to increase intracellular inositol trisphosphate and then release intracellular calcium stores. Cell-based KISS1R-HEK293 assay is using HEK293 cells that have been genetically engineered to express the human KISS1R, which activity can be measured by calcium signaling. A compound/drug can activate (agonist) KISS1R that can be monitored by levels of intracellular calcium.
KISS1R-HEK293 cells developed by Codex Corp contain human KISS1R gene, which was stably integrated into HEK 293 cells. The compound activation can be detected by fluorescence intensity via calcium flux assay. This cell line has been used to screen the Tox21 10K compound library to identify agonists of KISS1R.
KISS1R-Hek293 cells were dispensed at 1500 cells/4uL/well in 1536-well black wall/clear bottom plates using a multidrop dispenser. After the assay plates were incubated at a 37 C/5% CO2 incubator for 18 hours, 4 microL of Calcium Dye Solution was added to each well. The plates were incubated at 37 C for 1 hour. And then 23 nL of compounds dissolved in DMSO, positive controls, or DMSO only was transferred to the assay plate by a pin tool station. The fluorescence intensity in the plates was measured using FDSS 7000EX kinetic plate reader with a filter set of Ex/Em=480/540 for 3 min at 1 sec intervals. Each test compound was measured at 15 concentrations and in triplicates.

Chain of KiSS-1 receptor (Homo sapiens) (Q969F8 whole entry, looked up): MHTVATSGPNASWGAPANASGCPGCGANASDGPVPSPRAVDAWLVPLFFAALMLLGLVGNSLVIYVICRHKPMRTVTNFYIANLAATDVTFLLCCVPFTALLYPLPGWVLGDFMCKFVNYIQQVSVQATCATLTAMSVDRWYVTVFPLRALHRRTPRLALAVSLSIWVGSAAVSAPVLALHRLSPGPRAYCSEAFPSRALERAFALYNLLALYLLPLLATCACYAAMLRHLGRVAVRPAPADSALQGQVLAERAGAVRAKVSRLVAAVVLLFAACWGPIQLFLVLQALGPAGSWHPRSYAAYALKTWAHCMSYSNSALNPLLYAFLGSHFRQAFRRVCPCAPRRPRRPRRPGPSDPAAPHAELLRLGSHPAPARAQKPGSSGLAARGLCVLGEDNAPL

Row | SMILES | activation | Potency
1 | N#CCC#N | 6.62% | 
2 | C=C(C)C#N |  | inactive
3 | O=c1[nH]c2ccccc2n1C1CCN(CCCC(c2ccc(F)cc2)c2ccc(F)cc2)CC1 |  | inactive
4 | COc1ccc(C(CN(C)C)C2(O)CCCCC2)cc1 (stereo not given) |  | inactive
5 | O=C(O)C(Cl)Cl |  | inactive
6 | CNCC(O)c1ccc(O)cc1 (stereo not given) |  | inactive
7 | c1ccc2c(c1)oc1ccccc12 |  | inactive
8 | CC(C)CCCCCOC(=O)c1ccccc1C(=O)OCCCCCC(C)C | 1.86% | 
9 | CC(C)(C)C(=O)CCl |  | inactive
10 | CN(C)C(=S)SSC(=S)N(C)C |  | inactive
11 | O=C(Nc1ccc(Br)cc1)c1cc(Br)cc(Br)c1O |  | inactive
12 | O=c1[nH]c2ccccc2c(=O)o1 |  | inactive
13 | CCNc1nc(Cl)nc(NC(C)C)n1 |  | inactive
14 | Nc1ccc([As](=O)(O)O)cc1 |  | inactive
15 | C1CN2CCN1CC2 |  | inactive
16 | CN=C=S |  | inactive
17 | COCCC#N | -1.13% | 
18 | C=CCc1cc(OC)c2c(c1)OCO2 | -1.47% | 
19 | CNC(=O)O/N=C/C(C)(C)SC |  | inactive
20 | CSc1nc(NC(C)C)nc(NC(C)C)n1 |  | inactive

Row | SMILES | activation | Potency
21 | CNC(=O)N(C)c1nnc(C(C)(C)C)s1 |  | inactive
22 | Oc1ccc(Cl)cc1Cl |  | inactive
23 | CC[N+](CC)(CC)CC |  | inactive
24 | Oc1ccccc1-c1ccccc1 |  | inactive
25 | N#CC(Cl)(Cl)Cl | 11.2% | 
26 | CCCCCCCCOC(=O)c1ccccc1C(=O)OCCCCCCCC |  | inactive
27 | COc1ccc(CO)cc1 |  | inactive
28 | CCN(CC)C(=O)SCc1ccc(Cl)cc1 |  | inactive
29 | CC1=C2[C@H]3OC(=O)[C@@H](C)[C@@H]3CC[C@@]2(C)C=CC1=O | -1.81% [at 35.3 µM] | 
30 | CC(=O)C=C(C)C |  | inactive
31 | Oc1ccc(Cl)cc1 |  | inactive
32 | COc1cc2c(cc1OC)[C@@]13CCN4CC5=CCO[C@H]6CC(=O)N2[C@H]1[C@H]6[C@H]5C[C@H]43 | 8.36% | 
33 | NC(=O)c1cc([N+](=O)[O-])cc([N+](=O)[O-])c1 | 4.42% [at 35.3 µM] | 
34 | BrCCBr |  | inactive
35 | CN(C)C(=S)S |  | inactive
36 | NCc1cccnc1 |  | inactive
37 | CC(C)C(C)(N)C#N (stereo not given) | 0.692% | 
38 | CNC(=S)S |  | inactive
39 | O=[N+]([O-])c1cc([As](=O)(O)O)ccc1O |  | inactive
40 | N#Cc1ccccc1N | 4.38% | 

— PubChem BioAssay (Tox21)
